The nature of assay [1]: Nuclear factor erythroid 2-related factor 2/antioxidant responsive element (Nrf2/ARE) small molecule agonists: qHTS cell viability counter screen in human keratinocytes (AID 1919968; active means well fitted curve in the direction sought with a large enough effect in the repeat runs; an effect the other way counts as inactive or inconclusive; further: nearly all actives have a fitted effect of over 55% in size; further: potency means the concentration at half of the fitted maximal effect). The procedure, abridged: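 Measured as CellTiter-Fluor fluorescence, this readout tracks cytotoxicity in the same wells as the ARE-luciferase screen. HaCaT reporter cells (1,500/well) received compounds after a 5 h pre-incubation and were exposed for 23 h.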
(Quantitative high-throughput screening tests each substance at several concentrations.)

The nature of assay [2]: Nuclear factor erythroid 2-related factor 2/antioxidant responsive element (Nrf2/ARE) small molecule agonists: luciferase reporter gene qHTS assay in human keratinocytes (AID 1919969). Further: nearly all actives have a fitted effect of over 35% in size. Further: potency means the concentration at half of the fitted maximal effect. In general terms: A reporter such as luciferase makes a cellular process visible.
The target in assay [3] is Gonadotropin-releasing hormone receptor (Homo sapiens) (UniProt P30968). Description: Human gonadotropin-releasing hormone receptor (GnRHR) small molecule agonists, calcium flux assay in GnRHR-HEK293 cells (AID 1920063). Further: nearly all actives have a fitted effect of over 35% in size. The method in brief: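 Fluorescence kinetics (480 nm excitation, 540 nm emission; 3 min, 1 s steps) report calcium mobilisation in human GnRHR-HEK293 cells in agonist mode. Dye incubation: 1 h, 37 C.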
Gonadotropin-releasing hormone receptor (Homo sapiens), sequence (P30968 whole entry, looked up): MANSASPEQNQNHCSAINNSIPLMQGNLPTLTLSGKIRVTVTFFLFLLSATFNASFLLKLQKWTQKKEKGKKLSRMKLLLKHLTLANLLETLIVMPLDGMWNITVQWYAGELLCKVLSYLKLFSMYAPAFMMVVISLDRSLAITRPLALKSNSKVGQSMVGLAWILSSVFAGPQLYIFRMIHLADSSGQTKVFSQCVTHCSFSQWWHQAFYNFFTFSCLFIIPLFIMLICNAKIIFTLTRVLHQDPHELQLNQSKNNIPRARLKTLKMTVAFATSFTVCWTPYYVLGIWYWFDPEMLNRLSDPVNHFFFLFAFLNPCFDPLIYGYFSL

The target in assay [4] is KiSS-1 receptor (Homo sapiens) (UniProt Q969F8). Description: Human kisspeptin (KISS1R) small molecule agonists, calcium flux assay in KISS1R-HEK293 cells (AID 1920064; active means well fitted curve in the direction sought with a large enough effect in the repeat runs; an effect the other way counts as inactive or inconclusive). The method in brief:
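Measures KISS1R agonism through calcium-sensitive dye fluorescence in stably transfected HEK293 cells, read for 3 min after pin-tool compound delivery; 15-point titrations in triplicate.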

Assay [5] can be described thus: G protein-coupled receptor (GPCR) small molecule agonists, calcium flux assay: HEK293 wild type cell line counter screen (AID 1920065). The procedure, abridged:
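Readout: fluorescence at 480 nm excitation/540 nm emission, sampled at 1 s intervals for 3 min. Cells had been cultured 18 h, then dye-loaded 1 h at 37 C before compound or ATP addition.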

Assay [6] can be described thus: p53 small molecule agonists, cell-based qHTS assay with human liver microsomes (AID 1963577).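 Further: p53 response element beta-lactamase reporter cells with liver microsomes plus NADPH.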 The method in brief: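 Metabolically competent format: test substances, human liver microsomes and NADPH (both 0.5 mg/mL final) incubated with p53RE-bla cells 16 h at 37 C. Beta-lactamase reporter signal then quantified by fluorescence.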
Assay [7] can be described thus: p53 small molecule agonists, cell-based qHTS assay with rat liver microsomes (AID 1963578). The method in brief: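 Each plate received p53RE-bla cells, then compound, then rat liver microsomes and NADPH (both 0.5 mg/mL final). Plates were held 16 h at 37 C, and beta-lactamase activity was detected with LiveBLAzer over 2 h.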
A short description of assay [8]: p53 small molecule agonists, cell-based qHTS assay with rat liver microsomes: qHTS cell viability counter screen (AID 1963580). Further: nearly all actives have a fitted effect of over 45% in size. The procedure, abridged: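 Intracellular ATP, by CellTiter-Glo luminescence, defines viability. HCT-116 p53RE-bla cells, 4,000 per well, were compound-treated in the presence of rat liver microsomes and NADPH for 16 h at 37 C.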
Assay [9] is described as follows: p53 small molecule agonists, cell-based qHTS assay (AID 1963582; active means well fitted activation curve with a large enough effect in the signal ratio in the repeat runs, not every such curve was filed as active; the % refers to the signal ratio). The method in brief:
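Compounds are pin-transferred in DMSO onto p53RE-bla cells and incubated 16 h at 37 C. The B/G FRET beta-lactamase substrate is then applied for 2 h at RT and fluorescence recorded.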

Assay [10] addresses 5-hydroxytryptamine receptor 2A (Homo sapiens) (UniProt P28223). Description: 5-hydroxytryptamine receptor 2A (HTR2A) small molecule antagonists, cell-based qHTS assay (AID 1963586). Further: nearly all actives have a fitted effect of over 45% in size. Further: potency means the concentration at half of the fitted maximal effect. The method in brief: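 Antagonist-mode intracellular calcium assay: DOI (4 nM) added after 5 min compound pre-incubation at room temperature to dye-loaded HTR2A-CHO cells. Fluorescence followed for 3 min, sampled every second.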

The target is the same in assay [11]. Description: 5-hydroxytryptamine receptor 2A (HTR2A) small molecule agonists, cell-based qHTS assay (AID 1963587). Further: nearly all actives have a fitted effect of over 30% in size. The method in brief: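 Kinetic calcium-flux fluorescence (2 min, 1 sec intervals) after compound addition in agonist mode. HTR2A-CHO cells were cultured 18 h, then dye-loaded 1 h at 37 C.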
Assay [12] has as its target Muscarinic acetylcholine receptor M1 (Homo sapiens) (UniProt P11229). The experiment in a line: Cholinergic receptor muscarinic 1 (CHRM1) small molecule antagonists, cell-based qHTS assay (AID 1963588). Further: nearly all actives have a fitted effect of over 40% in size. Further: potency means the concentration at half of the fitted maximal effect. The method in brief: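 CHRM1-CHO calcium-flux assay, antagonist mode. Cells were seeded 18 h, dye-loaded 1 h at 37 C and given compound for 5 min at RT, then acetylcholine was added at 50nM. FDSS fluorescence was read 3 min; 15 concentrations, three runs.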

A short description of assay [13]: cAMP Responsive Elements (CRE) small molecule agonists, cell-based qHTS assay (AID 1963590). The method in brief: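 Cell line: CRE-bla HEK 293T; medium DMEM/10% dialyzed FBS/0.1 mM NEAA/1 mM pyruvate/25 mM HEPES; 3 h compound exposure; beta-lactamase FRET readout after 2 h substrate loading at RT.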
A short description of assay [14]: cAMP Responsive Elements (CRE) small molecule antagonists, cell-based qHTS assay (AID 1963591; active means well fitted inhibition curve with a large enough effect in the signal ratio in the repeat runs, not every such curve was filed as active; the % refers to the signal ratio). The procedure, abridged:
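Inhibition of NKH477-driven (0.25 uM final) CRE-beta-lactamase signal in HEK293T cells, 3 h compound exposure at 37 °C, detected by FRET substrate fluorescence.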

Assay [15] has as its target Beta-2 adrenergic receptor (Homo sapiens) (UniProt P07550). Description: Adrenergic beta2 receptor (ADRB2) small molecule antagonists, cell-based qHTS assay (AID 1963592). Further: series mostly up to about 92 µM; nearly all actives have a fitted effect of over 50% in size. The method in brief: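 Cells (CHO, stable ADRB2 overexpression) incubated 18-20hr at 37C; compounds added from DMSO; agonist mix (1nM isoproterenol, 100uM IBMX, 25uM Ro-20-1724) added; 0.5hr RT; d2-cAMP and anti-cAMP-cryptate added; 1hr RT; 665/615 nm read.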

For assay [16], the target named is D(2) dopamine receptor (Homo sapiens) (UniProt P14416). The experiment in a line: Dopamine D2 receptor (DRD2) small molecule agonists, cell-based qHTS assay (AID 1963594). Further: nearly all actives have a fitted effect of over 35% in size. The method in brief:
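cAMP accumulation in DRD2-HEK293 cells measured by HTRF after 1 h detection; compounds added 10 min before NKH477 (200nM […]) forskolin-analogue stimulation, 30 min at room temperature, with Ro20-1724 present at 0.1 mM final.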

The target is the same in assay [17]. The experiment in a line: Dopamine D2 receptor (DRD2) small molecule antagonists, cell-based qHTS assay (AID 1963595; active means well fitted inhibition curve with a large enough effect in the signal ratio in the repeat runs, with a control signal flat; the % refers to the signal ratio). The procedure, abridged:
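Antagonist mode in DRD2-HEK293 cells: after compound addition with 0.1 mM Ro20-1724, cells received quinpirole (12 nM) and NKH477 (200 nM) for 30 min at room temperature; HTRF cAMP read after 1 h detection.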

Assay [18] deals with Muscarinic acetylcholine receptor M1 (Homo sapiens) (UniProt P11229). Description: Cholinergic receptor muscarinic 1 (CHRM1) small molecule agonists, cell-based qHTS assay (AID 1963589). Further: nearly all actives have a fitted effect of over 35% in size. The method in brief: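 Each compound was tested at 15 concentrations across three independent runs on dye-loaded CHO cells stably expressing human CHRM1, reading intracellular calcium fluorescence kinetically at 1 sec intervals.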
Muscarinic acetylcholine receptor M1 (Homo sapiens), sequence (P11229 whole entry, looked up): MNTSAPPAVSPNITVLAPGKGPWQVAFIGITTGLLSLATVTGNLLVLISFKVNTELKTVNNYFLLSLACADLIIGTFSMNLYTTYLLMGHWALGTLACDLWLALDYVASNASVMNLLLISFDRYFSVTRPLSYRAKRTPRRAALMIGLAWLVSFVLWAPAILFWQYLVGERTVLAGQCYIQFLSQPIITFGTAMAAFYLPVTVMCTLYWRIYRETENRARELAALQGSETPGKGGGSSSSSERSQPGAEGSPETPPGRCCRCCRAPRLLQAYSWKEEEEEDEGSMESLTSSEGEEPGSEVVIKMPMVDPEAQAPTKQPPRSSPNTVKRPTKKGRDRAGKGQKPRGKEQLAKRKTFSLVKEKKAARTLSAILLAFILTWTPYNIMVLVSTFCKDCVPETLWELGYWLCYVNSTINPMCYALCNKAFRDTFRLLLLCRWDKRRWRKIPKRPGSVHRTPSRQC

A short description of assay [19]: p53 small molecule agonists, cell-based qHTS assay: qHTS cell viability counter screen (AID 1963581). Further: nearly all actives have a fitted effect of over 45% in size. The method in brief: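 In the same plates used for the p53 bla reporter, HCT-116 cells given compounds for 16 h at 37 C received CellTiter-Glo; luminescence was recorded 30 min later at room temperature.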

A number with no mark means an inactive call. Records with an inconclusive call do not appear. Calls of active or inactive are those of the source. Unless noted, the call rests on the fitted dose curve.

D(2) dopamine receptor (Homo sapiens), sequence (P14416 whole entry, looked up): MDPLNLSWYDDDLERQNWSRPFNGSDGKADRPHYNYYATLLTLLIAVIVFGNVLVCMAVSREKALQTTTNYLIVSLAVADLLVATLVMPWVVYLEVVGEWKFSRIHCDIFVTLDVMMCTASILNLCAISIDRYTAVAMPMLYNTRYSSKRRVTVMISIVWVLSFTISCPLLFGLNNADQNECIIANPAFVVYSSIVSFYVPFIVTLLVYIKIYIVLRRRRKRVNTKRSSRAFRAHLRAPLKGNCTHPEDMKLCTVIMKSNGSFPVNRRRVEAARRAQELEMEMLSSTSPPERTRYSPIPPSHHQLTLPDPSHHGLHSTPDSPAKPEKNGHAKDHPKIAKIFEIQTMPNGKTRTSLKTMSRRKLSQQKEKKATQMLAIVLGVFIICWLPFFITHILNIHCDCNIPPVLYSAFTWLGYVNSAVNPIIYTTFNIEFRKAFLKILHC
5-hydroxytryptamine receptor 2A (Homo sapiens), sequence (P28223 whole entry, looked up): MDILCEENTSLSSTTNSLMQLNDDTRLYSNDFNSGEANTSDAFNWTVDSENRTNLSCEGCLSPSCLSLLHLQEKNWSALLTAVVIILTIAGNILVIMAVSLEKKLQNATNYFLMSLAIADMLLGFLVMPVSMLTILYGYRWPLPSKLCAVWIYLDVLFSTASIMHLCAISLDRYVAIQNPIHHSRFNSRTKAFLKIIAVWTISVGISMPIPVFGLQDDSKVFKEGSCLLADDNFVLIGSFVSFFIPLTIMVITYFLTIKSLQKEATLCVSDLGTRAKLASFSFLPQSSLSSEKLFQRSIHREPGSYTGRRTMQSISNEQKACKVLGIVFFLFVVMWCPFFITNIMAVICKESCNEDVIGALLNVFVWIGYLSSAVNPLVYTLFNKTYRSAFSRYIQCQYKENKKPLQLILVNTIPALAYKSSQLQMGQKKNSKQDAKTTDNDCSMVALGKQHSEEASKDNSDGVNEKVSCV
KiSS-1 receptor (Homo sapiens), sequence (Q969F8 whole entry, looked up): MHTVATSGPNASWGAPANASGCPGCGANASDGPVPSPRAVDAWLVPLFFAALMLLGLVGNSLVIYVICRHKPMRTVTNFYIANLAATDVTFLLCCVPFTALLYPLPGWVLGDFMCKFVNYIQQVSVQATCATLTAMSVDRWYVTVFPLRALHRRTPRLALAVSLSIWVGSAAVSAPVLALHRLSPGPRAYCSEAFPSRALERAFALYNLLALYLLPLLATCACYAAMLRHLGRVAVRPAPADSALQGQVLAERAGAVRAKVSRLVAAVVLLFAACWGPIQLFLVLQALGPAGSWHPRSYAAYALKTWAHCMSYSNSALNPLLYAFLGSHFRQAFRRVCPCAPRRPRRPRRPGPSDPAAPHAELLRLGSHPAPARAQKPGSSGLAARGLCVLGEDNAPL
Beta-2 adrenergic receptor (Homo sapiens), sequence (P07550 whole entry, looked up): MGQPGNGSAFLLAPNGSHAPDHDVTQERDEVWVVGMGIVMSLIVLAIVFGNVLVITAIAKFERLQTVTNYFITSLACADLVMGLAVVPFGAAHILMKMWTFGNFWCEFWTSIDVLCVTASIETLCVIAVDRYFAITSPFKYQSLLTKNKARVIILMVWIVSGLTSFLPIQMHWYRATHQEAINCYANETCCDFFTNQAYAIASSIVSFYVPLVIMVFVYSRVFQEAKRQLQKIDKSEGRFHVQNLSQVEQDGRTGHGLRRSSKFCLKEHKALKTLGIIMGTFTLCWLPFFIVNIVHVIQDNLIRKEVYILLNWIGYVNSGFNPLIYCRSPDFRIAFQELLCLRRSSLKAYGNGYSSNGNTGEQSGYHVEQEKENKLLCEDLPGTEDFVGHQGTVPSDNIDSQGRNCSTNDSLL

As to `CCCCCCCCCCCCCCBr`, the Potency result in [1], in assay [2], in assay [3], in assay [6], in assay [7] and in assay [8] was “inactive” in each case. Moreover, the Potency result in [9], in [10], in assay [11], in [12], in [13] and in [14] was “inactive” throughout. In addition, the Potency result in assay [15], in assay [16] and in [17] was “inactive” each time. In addition, the result in assay [4] and in assay [5] was inactive.

Regarding `CCNS(=O)(=O)c1ccc(C)cc1`, the Potency result in [1], in assay [2], in [3], in assay [6], in [7] and in [8] was “inactive” in each case. Moreover, the Potency result in assay [9], in assay [10], in assay [11], in [18], in [13] and in assay [14] was “inactive” in each case. Besides, the Potency result in assay [15] and in assay [16] was “inactive” each time. Moreover, the outcome in [4] and in assay [5] was inactive.

`CC[C@@]1(O)C(=O)OCc2c1cc1n(c2=O)Cc2c-1nc1ccccc1c2/C=N/OC(C)(C)C`: the Potency result in [1], in assay [2], in assay [3], in assay [6], in [7] and in assay [8] was “inactive” each time. The Potency entry in assay [19], in [11], in assay [18], in assay [15] and in assay [17] was “inactive” throughout. Moreover, the outcome in assay [4] and in [5] was inactive. Moreover, the Potency is 5.79 µM (active) in [10] and 20.5 µM (active) in assay [12].

In the case of `[Cl][Pt-2]([Cl])([Cl])[Cl]`, the Potency result in assay [1], in [2], in assay [3], in assay [6], in assay [7] and in assay [8] was “inactive” in each case. The Potency entry in assay [19], in assay [10], in [11], in [12], in assay [18] and in [14] was “inactive” in each case. For the same molecule, in [15], the Potency entry was “inactive”. Also, the outcome in assay [4] and in assay [5] was inactive.

Turning to `Cl[Si](Cl)(c1ccccc1)c1ccccc1`, the Potency result in assay [1], in assay [2], in assay [3], in assay [6], in assay [7] and in assay [8] was “inactive” each time. Also, the Potency entry in [9], in assay [10], in assay [12], in assay [18], in assay [13] and in assay [14] was “inactive” throughout. In addition, the Potency entry in [15], in [16] and in assay [17] was “inactive” each time. Besides, the outcome in [4] and in assay [5] was inactive.

In the case of `Cc1nc2ccccc2n1Cc1ccc(Cl)cc1`, in [1], the Potency was 1.68 µM (active). In addition, the Potency entry in assay [2], in [3], in assay [6], in assay [7], in [8] and in assay [19] was “inactive” throughout. Further, the Potency entry in assay [11], in [12], in [18], in [14] and in assay [17] was “inactive” throughout. The outcome in [4] and in assay [5] was inactive.

With `CC1=C(C)C(=O)C(CCCCC#CCCCC#CCO)=C(C)C1=O`, the Potency result in assay [1], in assay [3], in [6], in assay [7], in assay [8] and in [19] was “inactive” each time. Moreover, the Potency result in assay [10], in assay [11], in assay [12], in assay [14], in assay [15] and in [16] was “inactive” in each case. Also, the Potency entry in assay [17] is “inactive”. For the same molecule, in [2], the Potency was 29.8 µM (active). Moreover, the outcome in assay [4] and in assay [5] was inactive.

Take `CCS(=O)(=O)CCn1c([N+](=O)[O-])cnc1C`: the Potency result in assay [1], in [2], in [3], in assay [6], in assay [7] and in [8] was “inactive” throughout. The Potency result in [19], in assay [9], in assay [13], in assay [14], in assay [15] and in assay [16] was “inactive” throughout. The Potency result in assay [17] was “inactive”. For the same molecule, the outcome in assay [4] and in assay [5] was inactive.
